Records with an inconclusive call do not appear. Calls of active or inactive are those of the source. The call rests on the fitted dose curve; in most records, active means well fitted inhibition curve with a large enough effect; inconclusive means small, poorly fitted or top-dose-only effect; inactive means no such curve, though single readings can be large or run the other way.
assay: Counterscreen for APE1 Inhibitors: Fluorescent Dye Displacement Validation Assay (AID 1707); details: fluorescent dye displacement from DNA; series mostly up to 57.1 µM
From the text: In order to distinguish true inhibitors of DNA-processing enzymes from promiscuous DNA-binding compounds among screening assay hits, we developed a homogeneous and miniaturized assay based on fluorescent dye displacement test as originally described by Tse and Boger (Accounts of Chemical Research (2004) 37: 61-69). The assay is based on the strong enhancement of fluorescence when Thiazole Orange (ThO) binds to double-stranded DNA: conversely, in the presence of a DNA-binding compound, Thiazole Orange is displaced from the DNA and its fluorescence is reduced.
Buffer. 50 mM Tris-HCl (pH7.5) containing 50mM NaCl, 2 mM MgCl2, and 0.01% Tween-20.
Buffer containing 250 nM ThO in columns 3 and 4 as negative control (no dsDNA).
Reaction mixture: 250 nM ThO and 50 nM dsDNA at final concentration dispensed throughout the plate: in columns 1, 2, 5-48. Column 1 is neutral (100% activity).
5''TAMRA- TC ACC FTC GTA CGA CTC
3'' AG TGG GAG CAT GCT GAG
where F denotes tetrahydrofuran.
Control: Pintool transfer of control compound WB64 (W4761, Sigma-Aldrich) to column 2 of all assay plates as a two-fold 16-point dilution in duplicate (concentration range 5.75 uM - 0.175 nM).
Four uL of reaction mixtures were dispensed to 1536-well Greiner black solid bottom plates. Compounds (23 nL) were transferred […] in order to measure the endpoint fluorescence using 480 nm excitation and 540 nm emission fluorescence protocol.

| SMILES | outcome |
| --- | --- |
| Nc1nc(N)c2nc(CNc3ccc(C(=O)NC(CCC(=O)O)C(=O)O)cc3)cnc2n1 (stereo unspecified) | inactive |
| CCN(CC)CC#CCOC(=O)C(O)(c1ccccc1)C1CCCCC1 (stereo unspecified) | inactive |
| CC(C)NCC(O)c1ccc(NS(C)(=O)=O)cc1 (stereo unspecified) | inactive |
| CCN1CCCC1CNC(=O)c1cc(S(N)(=O)=O)ccc1OC (stereo unspecified) | inactive |
| OCc1ccc(-c2nn(Cc3ccccc3)c3ccccc23)o1 | inactive |
| Cc1ccc(S(=O)(=O)N[C@@H](Cc2ccccc2)C(=O)CCl)cc1 | inactive |
| O=C(O)C1CCCN(CCC=C(c2ccccc2)c2ccccc2)C1 (stereo unspecified) | inactive |
| NC(=O)c1cccc(N)c1 | inactive |
| CC(C)(C)NC(=O)[C@H]1CC[C@H]2[C@@H]3CC[C@H]4NC(=O)C=C[C@]4(C)[C@H]3CC[C@]12C | inactive |
| CC1=C(C(=O)O)N2C(=O)[C@@H](NC(=O)C(N)c3ccccc3)[C@H]2SC1 (stereo partly specified) | inactive |
| CC(=O)[C@H]1CC[C@H]2[C@@H]3CCC4=CC(=O)CC[C@]4(C)[C@H]3CC[C@]12C | inactive |

From PubChem BioAssay (NCATS)
